ChEMBL document CHEMBL3988442, “University of Dundee, Small-Polar-MMV Screening Library” (2021)
The campaign covered roughly 48,000 compounds. About 13,000 (27%) showed an effect of 50% or more. The list shows a part of the results.

System: Wolbachia pipientis
Test: Anti-Wolbachia Cell-Based Screen
Format: functional
Design: scale not given: in the data most compounds retested in dose-response had high values
Conditions: 5 µM

Row | SMILES | Percent Effect [%]
1 | Cc1nonc1CN(C)CC1(O)CCCN(CCC2CCCCC2)C1=O (stereo not drawn) | 3.713
2 | O=C(Cc1ccccc1F)NCCN1CCOCC1 | 3.995
3 | O=S(=O)(C1CC1)N1CCc2ncc(Cn3cccn3)n2CC1 | -13.53
4 | CCCS(=O)(=O)CCN1CCN(c2cc(F)ccc2F)CC1 | -4.475
5 | CC(C)c1nc2n(n1)CC(NCC(=O)N(C)Cc1cccs1)CC2 (stereo not drawn) | -0.7675
6 | CC1CN(C(=O)c2cc[nH]c(=O)c2)c2ccccc21 (stereo not drawn) | 6.091
7 | CC(C)Oc1cc(N2CCCC(O)C2)nc(N)n1 (stereo not drawn) | -24.67
8 | Cc1nn(CC(C)C)c(N(C)C)c1CNCCS(C)(=O)=O | -9.669
9 | Cc1ncsc1CNc1cccc(OCCN2CCCC2)c1 | 8.667
10 | Cc1cccc2[nH]c(C3CCN(C(=O)c4ccnn4C)CC3)nc12 | 1.136
11 | Cc1cnn(CCCNC(=O)N2CCCCC(N3CCCC3)C2)c1 (stereo not drawn) | -6.749
12 | Cc1cc(-c2nn(C)c(Cl)c2CN2CC[C@H](CO)[C@@H](O)C2)no1 | 35.82
13 | Cn1nc(C(=O)NC2CCCC2)cc1NC(=O)C1CC1 | 3.278
14 | CN(CC(F)F)C(=O)c1cn(-c2ccc(Br)cc2)cn1 | 1.903
15 | CC(C)Cc1cc(C(=O)N2CCC(Oc3cccnc3)CC2)n(C)n1 | -0.7222
16 | CC(O)CN1CCC(CN(C)Cc2ccc(C#N)cc2F)CC1 (stereo not drawn) | -14.31
17 | CN1C[C@@H](O)[C@]2(CCN(C(=O)OCc3ccccc3)C2)S1(=O)=O | 96.78
18 | O=C(c1cc(Br)c[nH]1)N1CCN(Cc2ccco2)CC1 | -4.103
19 | CN([C@@H]1CC[C@@H](N2CCOCC2)[C@@H]1O)S(=O)(=O)c1ccccc1 | 122.9
20 | NCc1n[nH]c(=O)n1-c1ccccc1Oc1ccccc1 | -5.025
21 | COc1ccc(C(O)CNC(=O)NCc2csc(C)n2)cc1 (stereo not drawn) | -1.772
22 | O=C(NC1(c2nnn(CC3CC3)n2)CCCC1)c1ccccc1 | -31.69

Row | SMILES | Percent Effect [%]
23 | CN(Cc1cn2c(n1)CN(C1CCOCC1)CC2)Cc1ccco1.O=C(O)C(F)(F)F.O=C(O)C(F)(F)F | 4.973
24 | CC(C)C(=O)N1CCC(NCc2c(C(C)C)nn(C)c2N(C)C)CC1 | -18.23
25 | CCc1oc(C(=O)NC(C)Cc2cnccn2)cc1CN1CCCC1 (stereo not drawn) | 92.2
26 | CN(C)CCCNC(=O)c1ccccc1NC(=O)c1cc(Cl)ccc1Cl | 87.51
27 | O=C(Nc1ccc(F)cc1)C1CCN(Cc2noc(C3CC3)n2)CC1 | -24.67
28 | CCNS(=O)(=O)C1CCN(C(=O)c2ccc(F)cc2)C1 (stereo not drawn) | 4.07
29 | Cc1n[nH]cc1CNCC(c1ccsc1)N(C)C (stereo not drawn) | 26.65
30 | CC(C)c1cc(NCc2csc(N(C)C)n2)nc(N)n1 | -34.84
31 | COc1ccc(-c2nccc(C3CCCN3C)n2)cc1 (stereo not drawn) | 122.9
32 | COc1cc(CNC2CCc3nc(C)nn3C2)cc2c1OCCO2 (stereo not drawn) | 2.484
33 | CC(C)c1cc(N2CCC(NS(C)(=O)=O)CC2)n2nccc2n1 | -0.6269
34 | CN(C)C(=O)C1CN(c2ccncn2)CCN(C2CCOCC2)C1 (stereo not drawn) | 126.1
35 | CN(C)C(=O)CCNC(=O)NCc1ccc(Br)cc1Cl | 9.255
36 | Cn1ccnc1C(=O)N1CCC2(CCN2CC2CC2)C1.O=C(O)C(F)(F)F (stereo not drawn) | -29.26
37 | Cc1cc(C)c2cc(CNCc3ccccc3)c3nn(C)c(=O)n3c2c1 | -7.626
38 | CC(=O)N1CCC(C(=O)Nc2nc(C3CC3)cs2)CC1 | 19.21
39 | NCC1(CN2CCOCC2)CCCCC1 | 7.377
40 | CN(Cc1ccncc1)C1CC2(CCN(c3ncc(F)cn3)CC2)C1.O=C(O)C(F)(F)F.O=C(O)C(F)(F)F | -2.894
41 | CC(C)c1nnsc1CN1CCc2[nH]nc(-c3ccc(Cl)cc3)c2C1 | -32.01
42 | Cc1nc(CN2C[C@@H]3CN(C(=O)CC(F)(F)F)C[C@@H]3C2=O)cs1 | -5.241
43 | Cc1nc(CN2C[C@@H]3CN(C(=O)c4ccco4)C[C@@H]3C2=O)cs1.O=C(O)C(F)(F)F | -11.8
44 | CN(Cc1cnn(C)c1)C(=O)c1cc2ccccc2c(=O)[nH]1 | -10.85

Row | SMILES | Percent Effect [%]
45 | COc1ccc(C(=O)N2CCCC(CNS(C)(=O)=O)C2)cc1F (stereo not drawn) | 1.055
46 | CCN1Cc2cc3c(cc2NCCC1=O)OCO3 | 124.2
47 | CN1C(=O)CC(C(=O)O)C12CCN(Cc1cc(Cl)ccc1F)CC2 (stereo not drawn) | -0.96
48 | Cc1nc(CNC(C)c2ccc(OCC(=O)NC3CC3)cc2)cs1 (stereo not drawn) | 11.98
49 | CN1CCN(Cc2ccccc2CNC(=O)c2ccc(Br)cc2)CC1 | 1.874
50 | CCOCC(=O)N1CCc2nc(C)nc(NC(C)C)c2CC1 | 81.04
51 | Cn1cccc1CN1CCC2(CCCN(C(=O)c3cnccn3)C2)C1.O=C(O)C(F)(F)F (stereo not drawn) | -0.2095
52 | CC1=N[C@@]2(CC[C@@H]3CN(CC4CC4)C[C@@H]32)C(=O)N1CC1CC1.O=C(O)C(F)(F)F | 106.2
53 | C=C/C=c1\c(=C/C)oc2c(NCc3ccccc3)ncnc12 | 107.1
54 | CCNC(=O)CNS(=O)(=O)c1cc(Br)ccc1F | -3.098
55 | CC(C)NC(=O)N(C)C(c1cccc(F)c1)c1ccccn1 (stereo not drawn) | 108.7
56 | Fc1ccc(C(CNc2ccncn2)N2CCCC2)cc1 (stereo not drawn) | 85.77
57 | Cc1ccc(CN2CCc3ncc(CNC(=O)C4CCC4)n3CC2)o1.O=C(O)C(F)(F)F | 89.47
58 | CC(C)Cc1cc(NC(=O)c2ccccc2)n(C)n1 | 80.95
59 | COC[C@]1(O)CCN(C(=O)c2ccc(CN(C)C)o2)CC1(C)C | -8.345
60 | Cn1cc(CN2CCc3c(COCC4CC4)cncc3C2)cn1.O=C(O)C(F)(F)F.O=C(O)C(F)(F)F | 4.622
61 | CC(NCc1ccco1)c1nnc2n1CCCC2 (stereo not drawn) | -19.1
62 | N#Cc1ccc(F)c(CN(CC(=O)N2CCCC2)CC2CCCO2)c1 (stereo not drawn) | -8.762
63 | Cc1ccc(CNCCCNS(C)(=O)=O)c(Br)c1 | 3.842
64 | CC(=O)N1CCCc2sc(C(=O)Nc3ccc(C)nc3)nc21 | -6.006
65 | CC(C)(C)n1cc(C(=O)N2CCN(Cc3ccccc3F)CC2)cn1 | -9.517
66 | Cc1ccc(C(C(=O)NCCN2CCCCCC2)N(C)C)cc1 (stereo not drawn) | -4.058

Row | SMILES | Percent Effect [%]
67 | COc1ccc(-c2nc(CNC(C)Cn3cccn3)cs2)cc1 (stereo not drawn) | 6.683
68 | Cc1csc(CCNC(=O)C2CCOC2)n1 (stereo not drawn) | 0.3325
69 | CCN(CC)C(=O)[C@@H]1C[C@H](N)CN1c1noc(-c2ccccc2)n1 | 2.719
70 | CCc1nnc2n1CCN(C(=O)COCCc1ccccc1)C2 | -3.602
71 | CC(C)(CNC(=O)C1CCCN1S(C)(=O)=O)N1CCOCC1 (stereo not drawn) | 0.9982
72 | Cc1noc(C)c1CN1CCn2cc(CNc3ccccn3)nc2C1.O=C(O)C(F)(F)F.O=C(O)C(F)(F)F | 109
73 | CC(C)NC(=O)N1CCC2(CC1)CCn1c(C3CC3)cnc12 | 5.233
74 | c1cc2ccc(N3CCN(Cc4ccc5c(c4)OCO5)CC3)nc2[nH]1 | -12.23
75 | CCc1ccc(C(=O)O)cc1S(=O)(=O)Nc1ccc(=O)n(C)c1 | -7.326
76 | O=C(c1cncc(Br)c1)N1CCC(O)(Cn2ccc3ccncc32)CC1 | -1.363
77 | COc1cc(N2CCCn3cnc(COC(C)C)c3C2)ncn1.O=CO | -4.807
78 | COCCN(Cc1cccnc1)c1nc(C)nc2oc(C)nc12 | 1.02
79 | Cl.Cl.O[C@@H]1C[C@@](CNCc2ccc(F)cc2)(COc2cccnc2)C[C@@H]1O | -10.51
80 | CCC1CN(Cc2nc(C(C)C)no2)CCC(=O)N1Cc1ccccc1 (stereo not drawn) | 11.67
81 | FC(F)c1nnc2ccc(N3CCC4(CCOC4)C3)nn12 (stereo not drawn) | -11.38
82 | C/C=C(\C)CN1C[C@H](NC(=O)CCOC)[C@@H](c2ccc(C)o2)C1 | 82.28
83 | CCOCC(=O)NC1(c2cccc(Br)c2)CC1 | -23.15
84 | Cc1ncc2c(n1)C1(CCN(C(=O)C3CC3)CC1)OCC2.Cl | 134.7
85 | CNC(=O)C1CN(C)CCN(C(=O)CCn2nnc3ccccc32)C1 (stereo not drawn) | 120.6
86 | COc1ccc(-c2cnc(CN3CCn4c(C)nnc4C3)o2)cc1 | -11.18
87 | CCN(CC)C(=O)C(c1ccccc1)N1CCn2c(C)nnc2C1 (stereo not drawn) | -5.766
88 | Cc1cc(S(=O)(=O)N2CCC(S(C)(=O)=O)C2)ccc1F (stereo not drawn) | 74.96

Row | SMILES | Percent Effect [%]
89 | CN(C)c1nccc(-c2cnc(N(C)C)[nH]c2=O)n1 | 117.9
90 | CCCN1CCC(c2nc3ccc(NCc4ccccc4)cn3n2)CC1.O=C(O)C(F)(F)F.O=C(O)C(F)(F)F | -22.92
91 | CCCc1cc(=O)[nH]c2nnc(SCC(C)=O)n12 | 15.46
92 | CCOc1cc(NC(=O)NCCn2cnnc2CC)ccc1C | -0.5638
93 | O=C(c1ccc(Cl)cc1)N1CCC(N2CCCCC2=O)CC1 | 103
94 | O=C1CN(Cc2cc(O)c3cccc(F)c3n2)CCN1C1CCCC1 | -1.558
95 | Cc1cc(C)c(CNC(=O)N2CCCN(C(=O)C(C)C)CC2)c(C)c1 | -1.6
96 | O=C(C1CCCCO1)N1CCc2ncnc(NCc3ccon3)c2CC1 (stereo not drawn) | -8.792
97 | O=C(c1ccc(C(F)(F)F)cc1)C1CCCN(C(=O)Cn2cnnn2)C1 (stereo not drawn) | -1.796
98 | COc1ccc(C(=O)N2CCC(Oc3ccc(C)cc3)(C(=O)O)CC2)o1 | -8.575
99 | O=C(c1ccsc1)N1CCC(Nc2cccnn2)CC1 | 95.56
100 | O=C(CCOc1ccc(Cl)cc1)NCCCn1cccn1 | 101.2
101 | CC(=O)N1CCC2(CC1)CN(C(C)C)c1ccc(F)cc12 | 93.83
102 | COc1cccc(CC(=O)N2CC[C@@H]3[C@H](CC2)N(C)CCS3(=O)=O)c1.O=C(O)C(F)(F)F | 107.9
103 | Cc1cc(C)n(CC2CCCN2C(=O)c2cnc3n[nH]c(C)c3c2)n1 (stereo not drawn) | 152.9
104 | CN(CC1CC1)S(=O)(=O)c1ccc(C(F)(F)F)cc1C#N | -1.577
105 | CCCc1nnc(NCCc2noc(C3CCC3)n2)o1 | 108
106 | Cc1noc([C@H]2C[C@@H]3CCN(C(=O)c4cccn4C)C[C@H]3O2)n1 | 59.05
107 | CCCn1ncc(-c2ccnc(NC3CCCc4ccccc43)n2)c1C (stereo not drawn) | -7.325
108 | COCCN1CCN(Cc2ccc3nsnc3c2)[C@H]2CS(=O)(=O)C[C@H]21 | 0.2231
